# Screening data: PubChem, National Center for Advancing Translational Sciences (NCATS)
# KB-V1 MDR tox: KB-V1 MDR subline cytotoxicity; Potency, µM (doses to about 46.1 µM), usual class: cytotoxic; KB-V1 MDR cells viability, CellTiter-Glo, 72 h; 400,000 tested, 3.4% active; AID 1347076; further: on the % scale 0 is the no-effect control and ±100 the full control effect; nearly all actives have a fitted effect of over 60% in size
#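 Drug-selected KB-V1 cells, grown in DMEM lacking phenol red with 10% FBS, receive compound titrations; after three days at 37 degrees C, surviving cell ATP is quantified by CellTiter-Glo luminescence and responses normalized and curve-fitted.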
# HT1080 IDH1KD tx: HT-1080 IDH1 knockdown cell toxicity (counter line). HT-1080 IDH1 knockdown viability, ATP luminescence, 48 h. Potency, µM (highest dose often 46.1 µM), inactives show top-dose activity, negative = toxicity, most hits filed as cytotoxic. 360,000 tested, 2% active. AID 686971;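 further: 0% = DMSO wells and -100% = cell-free medium wells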
#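 After a 2 h attachment period, IDH1KD HT-1080 cells took pin-transferred compound for 48 h at 37 °C; ATP-based luminescence after 10 min room-temperature reagent incubation reported viability.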
# MCF10A rerep: induces DNA re-replication in MCF 10a normal breast cells; MCF 10A DNA re-replication, Hoechst nuclear intensity, 48 h; Potency, µM (titrated, usually from 46.1 µM), for inactives: at the top dose activity, positive = re-replication, most hits filed as activators; 350,000 tested, 2.9% active; AID 624296; further: % of control where 0% means no effect; nearly all actives have a fitted effect of over 50% in size
# KB-3-1 tox: kills parental KB-3-1 adenocarcinoma cells | Potency, µM (series often up to 46.1 µM), hits mostly cytotoxic | 400,000 tested, 1.4% active | KB-3-1 viability, CellTiter-Glo ATP luminescence, 72 h; further: on the % scale 0 is the no-effect control and ±100 the full control effect; nearly all actives have a fitted effect of over 60% in size
#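 Cytotoxicity measured as CellTiter-Glo luminescence after 72 h at 37 C. Compound titrations were pinned onto drug-naive KB-3-1 parental adenocarcinoma cells grown in DMEM with 10% FBS, and normalized data fitted to concentration-response curves.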
# HT1080-NT tox: kills 2HG-producing HT-1080-NT fibrosarcoma cells; HT-1080-NT fibrosarcoma viability, CellTiter-Glo ATP luminescence, 48 h; Potency, µM (doses to about 46.1 µM), for the others: top-dose activity, negative = less viability, usual class: cytotoxic; 360,000 tested, 1.6% active; AID 686970;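 further: NT is the 2HG producing partner of a matched IDH1 knockdown line; 0% = DMSO-treated cells and -100% = media-only wells without cells; nearly all actives have a fitted effect of over 55% in size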
#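 Luminescent CellTiter-Glo readout after 48 hours of compound exposure at 37 degrees C defined viability of HT-1080-NT cells. Activity was normalized to DMSO wells and cell-free media wells; concentration-response curves were fitted and assigned curve classes.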
# SW480 rereplic: induces DNA re-replication in SW480 colon adenocarcinoma cells; AID 624297; SW480 DNA re-replication, Hoechst DNA content imaging, 48 h; 340,000 tested, 1.8% active; Potency, µM (series often up to 46.1 µM), without a hit: at the highest dose re-replication activation, most hits filed as activators; further: % of control where 0% means no effect; nearly all actives have a fitted effect of over 55% in size
#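 Treated cells incubate 48 hr (37 C, 5% CO2), are stained 40 min with Hoechst, and nuclear fluorescence is enumerated; a rise in nuclei with high DNA signal marks re-replication.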
# * marks the source's active call; other numbers are inactive results; i = inactive; ? = inconclusive; . = no result given; ! = not active in a repeat; [ ] = dose if it differs, or a comment. Shown are actives, neighbours in structure and some others; about 7.9% of the full set was active somewhere. The call rests on the fitted dose curve; in most records, active means well fitted curve in the direction sought with a large enough effect; inconclusive means small, poorly fitted or top-dose-only effect, or another doubt; inactive means no such curve, though single readings can be large; an effect the other way counts as inactive or inconclusive. Potency means the concentration at half of the fitted maximal effect.
SMILES,KB-V1 MDR tox,HT1080 IDH1KD tx,MCF10A rerep,KB-3-1 tox,HT1080-NT tox,SW480 rereplic
COc1ccc(S(=O)(=O)n2nc(C)c(S(=O)(=O)N3CCCCCC3)c2C)cc1C,?,.,.,i,.,.
CCCN1CNc2c(c(=O)[nH]c(=S)n2CCc2cccs2)C1,.,23.8%,.,.,19.0%,.
Cc1nc(NC(=O)/C=C/c2ccccc2)sc1C(=O)Nc1ccc(Cl)cc1,i,?,16.4µM*,i,?,?
CCc1ccc(S(=O)(=O)N2c3ccc(C)cc3C3CN(C)CCC32)cc1 (centres undefined),20.6µM*,-2.0%,?,i,-3.1%,2.7%
O=C(CN(Cc1ccccc1)S(=O)(=O)c1ccccc1)N/N=C/c1ccccc1[N+](=O)[O-],23.1µM*,-28.7%,14.1%,i,?,2.1%
O=C(CSc1nnc(-c2cccnc2)n1-c1ccccc1)N1CCN(c2ccc(F)cc2)CC1,?,5.3%,-28.6%,i,4.0%,-3.0%[9.22 µM]
CCOC(=O)[C@]12CCC=C1N(Cc1cccc3ccccc13)C(=O)[C@H](CC(=O)NCCC(C)C)C2,16.4µM*,?,.,?,?,.
O=C(CN1CCN(S(=O)(=O)c2ccc(Br)s2)CC1)NCC1CCCCC1,i,-2.0%,.,i,8.6%,.
O=c1oc2c(CN3CCOCC3)c(O)ccc2cc1-c1ccccc1,?,.,.,i,.,.
COC(=O)c1ccc(N2CN=C(c3ccc(C)cc3)NC2=S)cc1,i,-1.8%,25.9µM*,i,-10.5%,-1.0%
c1ccc2c(c1)CCN(c1nc3cc4c(cc3s1)OCCO4)C2,?,?,14.6µM*,?,?,4.2%
COc1cc(/C=C/C(=O)c2ccc3c(c2)OCCO3)cc(OC)c1OC,i,?,?,?,-10.7%,?
COc1ccc(CC(=O)Nc2ccc(S(=O)(=O)NC(C)C)cc2)cc1,16.4µM*,-19.0%,-0.4%,i,-3.8%,-7.5%
O=C(Nc1cccc2ncccc12)c1ccc(-c2ccc(Br)cc2)o1,10.3µM*,?,1.3%,i,?,0.5%
Cc1ccc(S(=O)(=O)N(Cc2cc3ccccc3[nH]c2=O)c2cccc(C)c2)cc1,?,8.8%,?,i,4.3%,4.11µM*
O=C(NNC(=S)NC(=O)c1ccccc1Cl)c1cccc([N+](=O)[O-])c1,i,-19.3%,?,?,-4.0%,9.8%
N#Cc1cccc2c1-c1ccccc1/C2=N/NC(N)=S,?,20.6µM*,?,?,6.51µM*,24.2%
O=C(N/N=C/c1ccccc1F)c1ccc(COc2ccccc2Cl)o1,18.4µM*,-1.0%,?,i,-3.0%,-1.9%
COc1ccccc1C(CCNCc1ccc(N(C)C)cc1)c1ccc(OC(C)C)cc1 (centres undefined),i,?,16.8%,?,?,?
Cc1cccc(-c2ncc(CN3CCN(CCC(C)C)C(CCO)C3)cn2)c1 (centres undefined),?,-7.4%,-2.4%,i,-10.9%,23.1µM*
O=C(CCCN1C(=O)/C(=C/c2cccc(Br)c2)SC1=S)NCCCN1CCOCC1,?,?,23.1µM*,?,?,-1.9%
O=C(c1cc(-c2cccc(Cl)c2)nc2ccccc12)N1CCN(c2ccccn2)CC1,?,-13.2%,?,i,-2.5%,?
CCOc1ccc(/C=C/C(=O)NCCc2ccc(OC)c(OC)c2)cc1,16.4µM*,3.0%,2.8%,i,-1.4%,-0.8%
O=C(Cn1c(=O)n(Cc2ccc3c(c2)OCO3)c(=O)c2ccccc21)Nc1cccc(Cl)c1,i,.,.,i,.,.
CC(C)N(Cc1ccccc1)C(=O)COC(=O)c1cnc(Cl)c(Cl)c1,.,0.0%,4.9%,.,0.0%,1.2%
SMILES,KB-V1 MDR tox,HT1080 IDH1KD tx,MCF10A rerep,KB-3-1 tox,HT1080-NT tox,SW480 rereplic
O=C1CC(c2ccc(Br)cc2)c2c(ccc3ccccc23)N1 (centres undefined),i,.,.,i,.,.
CC(C)(C)c1nc(NCCN2CCOCC2)c2nnn(Cc3ccccc3Cl)c2n1,i,9.1%,?,?,11.7%,28.0%
COc1ccc(-c2ccc(F)cc2)cc1[C@H]1[C@H]2C=CC[C@@H](C)[C@@H]2C(=O)N1Cc1ccccc1,?,?,20.6µM*,?,?,-6.8%[9.22 µM]
Cc1cc2ncc(-c3ccccc3)nc2cc1C,i,1.7%,-1.5%,i,-0.9%,?
CC(C)(C)c1ccc(CC(=O)N2CCC2(C)C(=O)NCc2cccc3ccccc23)cc1 (centres undefined),i,16.4µM*,.,i,?,.
Cc1ccccc1OCCCCn1nnc2sc3c(c2c1=O)CCC(C)C3 (centres undefined),i,.,.,i,.,.
CCc1ccc(NC(=S)N(Cc2ccc(Cl)cc2)Cc2ccc(C(=O)O)cc2)cc1,i,-15.3%,16.4%,i,-9.3%,-3.1%
N/C(=N/OC(=O)c1cccc([N+](=O)[O-])c1)c1cccc([N+](=O)[O-])c1,i,25.6%,?,?,19.3%,-0.2%
COc1ccc(OC)c(Nc2c3c(nc4ccccc24)CCC3)c1,3.66µM*,0.581µM*,3.26µM*,1.03µM*,0.651µM*,4.11µM*
Cc1cc(C(=O)NNC(=O)CCN2CCN(c3ccccc3)CC2)c2ccccc2n1,i,2.1%,-1.9%,?,-1.7%,-1.7%
C=CCn1c(SCc2csc(-c3ccc(Cl)cc3)n2)nnc1-c1ccccc1OC,20.6µM*,?,?,?,-19.2%,.
O=c1cnnc(N/N=C/c2ccc3c(c2)OCO3)[nH]1,7.31µM*,-0.2%,-2.2%,?,-1.8%,2.7%
Cc1cccc(N2CCN(C(=O)Cn3c(-c4cccs4)cc4ccccc43)CC2)c1C,i,.,.,i,.,.
O=C(CNC(=O)c1ccccc1)OCC(=O)c1ccccc1,i,.,.,i,.,.
COc1cc(/C=N/O)c(Br)cc1OCC(=O)Nc1ccccc1C,8.2µM*,12.6%,-51.9%,i,11.4%,?
COc1ccc(OC)c2nc3c(C(=O)NCCN(C)C)cccc3nc12,20.6µM*,20.6µM*,?,?,?,?
COc1ccc(C)cc1NC(=O)C1CCN(S(=O)(=O)c2ccc3c(c2)CCCN3C(C)=O)CC1,i,.,.,i,.,.
Cc1cccc(NC(=O)CSc2nc(=O)n(Cc3ccncc3)c3c2CCC3)c1C,i,.,.,i,.,.
